In PubChem BioAssay:
Calls of active or inactive are those of the source.

How the values were obtained:
[1] = tested on: Plasmodium falciparum Sir2 (PF13_0152, Sir2A); experiment: Plasmodium falciparum Sir2A binding compounds – biochemical, small-molecule microarray, 635 nm fluorescence, primary screen (AID 1098); conditions: fluorescence 635 nm, higher = more signal;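 also: score merges spot fluorescence intensity with its signal-to-noise ratio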
[2] = probe aDKK1 binding to arrayed compounds – biochemical, biotinylated probe, 635/667 nm fluorescence, primary screen (AID 1099); conditions: small-molecule microarray, higher = more signal;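 also: score merges 667nm spot fluorescence with signal to noise across triplicate slides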
[3] = probe aCHRDL2 binding to arrayed compounds – biochemical, biotinylated probe, 635/667 nm fluorescence, primary screen (AID 1100); conditions: small-molecule microarray, higher = more signal
[4] = change in splice reporter luminescence, either direction, cell-based, HEK293, spliceosome inhibition project, primary screen (AID 1101); conditions: HEK293 splicing luciferase reporter, 24 h, higher = more signal, called active from +8 up or from −8 down;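 also: HEK293 cells carrying a splicing-competent luciferase reporter gene; test concentration not given here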
[5] = target: Fibroblast growth factor 10 (Homo sapiens) (UniProt O15520); experiment: compounds binding fibroblast growth factor 10 – biochemical, small-molecule microarray, 635 nm fluorescence, primary screen (AID 1102); conditions: FGF10 binding, fluorescence 635 nm, higher = more signal
Chain of Fibroblast growth factor 10 (Homo sapiens) (O15520 whole entry, looked up): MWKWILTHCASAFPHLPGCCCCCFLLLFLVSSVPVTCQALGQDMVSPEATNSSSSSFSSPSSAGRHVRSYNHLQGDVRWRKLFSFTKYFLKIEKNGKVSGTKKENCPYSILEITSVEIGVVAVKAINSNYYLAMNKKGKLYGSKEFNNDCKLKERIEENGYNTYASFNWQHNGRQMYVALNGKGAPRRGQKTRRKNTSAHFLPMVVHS

[6] = tested on: glycogen synthase kinase-3 (GSK3A per assay name; protocol says GSK3B); experiment: compounds binding glycogen synthase kinase-3 – biochemical, small-molecule microarray, 635 nm fluorescence, GSK3A, primary screen (AID 1103); conditions: fluorescence 635 nm, higher = more signal; also: the record names both GSK3A and GSK3B
[7] = target: Epidermal growth factor receptor (Homo sapiens) (UniProt P00533); experiment: compounds binding epidermal growth factor receptor – biochemical, small-molecule microarray, 635 nm fluorescence, primary screen (AID 1104); conditions: EGFR binding, higher = more signal;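 also: score merges 667 nm emission intensity with spot signal to noise over triplicate slides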
Chain of Epidermal growth factor receptor (Homo sapiens) (P00533 whole entry, looked up): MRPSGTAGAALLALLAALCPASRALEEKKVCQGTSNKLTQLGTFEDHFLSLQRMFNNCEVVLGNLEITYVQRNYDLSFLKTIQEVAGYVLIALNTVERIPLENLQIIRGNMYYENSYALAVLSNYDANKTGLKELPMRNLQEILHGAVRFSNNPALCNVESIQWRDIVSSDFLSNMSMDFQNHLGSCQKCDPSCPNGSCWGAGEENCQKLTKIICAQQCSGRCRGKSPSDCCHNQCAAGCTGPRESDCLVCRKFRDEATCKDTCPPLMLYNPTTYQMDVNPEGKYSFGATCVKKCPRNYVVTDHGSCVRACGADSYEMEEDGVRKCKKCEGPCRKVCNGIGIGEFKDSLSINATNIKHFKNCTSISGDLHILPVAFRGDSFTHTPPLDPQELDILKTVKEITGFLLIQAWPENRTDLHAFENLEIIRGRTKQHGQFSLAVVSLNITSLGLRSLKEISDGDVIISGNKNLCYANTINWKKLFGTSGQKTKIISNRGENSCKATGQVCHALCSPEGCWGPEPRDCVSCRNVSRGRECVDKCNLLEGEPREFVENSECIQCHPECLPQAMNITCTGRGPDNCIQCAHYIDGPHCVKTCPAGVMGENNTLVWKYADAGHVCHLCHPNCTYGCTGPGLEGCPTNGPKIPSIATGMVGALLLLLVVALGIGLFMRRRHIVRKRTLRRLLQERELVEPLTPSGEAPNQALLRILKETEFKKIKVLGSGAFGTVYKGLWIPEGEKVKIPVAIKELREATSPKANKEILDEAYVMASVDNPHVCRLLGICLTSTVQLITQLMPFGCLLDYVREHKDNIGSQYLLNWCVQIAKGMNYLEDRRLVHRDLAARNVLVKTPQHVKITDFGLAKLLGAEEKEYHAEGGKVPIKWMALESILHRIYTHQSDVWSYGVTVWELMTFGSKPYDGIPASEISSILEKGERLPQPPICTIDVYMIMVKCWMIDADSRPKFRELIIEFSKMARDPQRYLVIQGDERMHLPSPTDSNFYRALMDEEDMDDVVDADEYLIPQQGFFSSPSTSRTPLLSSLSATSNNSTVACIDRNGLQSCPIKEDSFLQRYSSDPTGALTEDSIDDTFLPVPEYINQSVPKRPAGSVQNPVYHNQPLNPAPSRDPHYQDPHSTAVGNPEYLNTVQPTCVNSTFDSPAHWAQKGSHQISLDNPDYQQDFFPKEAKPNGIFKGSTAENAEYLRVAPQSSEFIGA

[8] = target: Follistatin-related protein 3 (Homo sapiens) (UniProt O95633); experiment: compounds binding follistatin-related protein 3 – biochemical, small-molecule microarray, 635 nm fluorescence, primary screen (AID 1105); conditions: FSTL3 binding, higher = more signal;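 also: score merges emission near 667 nm and signal to noise per printed spot across three slides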
Chain of Follistatin-related protein 3 (Homo sapiens) (O95633 whole entry, looked up): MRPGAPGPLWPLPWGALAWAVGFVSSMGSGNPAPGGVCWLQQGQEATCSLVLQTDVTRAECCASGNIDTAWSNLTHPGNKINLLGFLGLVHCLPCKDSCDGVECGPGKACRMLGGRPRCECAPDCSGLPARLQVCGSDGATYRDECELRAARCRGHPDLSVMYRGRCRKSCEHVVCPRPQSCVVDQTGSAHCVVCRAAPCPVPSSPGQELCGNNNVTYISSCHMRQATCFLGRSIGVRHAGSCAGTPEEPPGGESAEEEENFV

[9] = target: Dickkopf-related protein 1 (Homo sapiens) (UniProt O94907); experiment: small molecules binding DKK1 protein – biochemical, small-molecule microarray, 635 nm fluorescence scan, primary screen (AID 1106); conditions: higher = more signal;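 also: score merges emission near 667 nm with signal to noise over three replicate slides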
Chain of Dickkopf-related protein 1 (Homo sapiens) (O94907 whole entry, looked up): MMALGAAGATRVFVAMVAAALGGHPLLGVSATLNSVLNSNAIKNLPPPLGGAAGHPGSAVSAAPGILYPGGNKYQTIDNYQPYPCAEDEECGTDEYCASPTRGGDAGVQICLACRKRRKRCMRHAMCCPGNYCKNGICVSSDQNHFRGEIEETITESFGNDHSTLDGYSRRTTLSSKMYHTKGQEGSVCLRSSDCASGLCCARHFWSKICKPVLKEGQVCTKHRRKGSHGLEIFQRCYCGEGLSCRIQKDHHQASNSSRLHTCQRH

[10] = tested on: Inhibin beta A chain (activin A); experiment: small molecules binding activin A – biochemical, small-molecule microarray, 635 nm fluorescence scan, primary screen (AID 1107); conditions: INHBA, higher = more signal;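 also: mouse activin A protein probed at 4.33 µg/mL on printed slides; score merges bound-protein fluorescence near 667 nm with spot signal-to-noise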
[11] = tested on: Human papillomavirus type 1a protein E7 (residues 44-93); experiment: small molecules binding HPV E7 44-93 – biochemical, small-molecule microarray, residues 44-93, 635 nm fluorescence, primary screen (AID 1108); conditions: fluorescence 635 nm, higher = more signal;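 also: E7 fragment applied at 1 µg/mL in TBST for 1 h at 4 C; score combines spot fluorescence with its signal to noise ratio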
[12] = hepatitis C replication reporter changes, two-sided – Huh7 cells, luciferase reporter, HCV replication inhibitor project, primary screen (AID 1109); conditions: Huh7 HCV replicon luciferase reporter, 48 h; higher = more signal;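 also: huh7 hepatoma cells harbouring a luciferase neomycin HCV replicon reporter; luciferase luminescence as measure of HCV replicon replication; test concentration not given here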
[13] = target: Left-right determination factor 2 (Homo sapiens) (UniProt O00292); experiment: small molecules binding LEFTY2 protein – biochemical, small-molecule microarray, 635 nm fluorescence scan, primary screen (AID 1110); conditions: higher = more signal
Chain of Left-right determination factor 2 (Homo sapiens) (O00292 whole entry, looked up): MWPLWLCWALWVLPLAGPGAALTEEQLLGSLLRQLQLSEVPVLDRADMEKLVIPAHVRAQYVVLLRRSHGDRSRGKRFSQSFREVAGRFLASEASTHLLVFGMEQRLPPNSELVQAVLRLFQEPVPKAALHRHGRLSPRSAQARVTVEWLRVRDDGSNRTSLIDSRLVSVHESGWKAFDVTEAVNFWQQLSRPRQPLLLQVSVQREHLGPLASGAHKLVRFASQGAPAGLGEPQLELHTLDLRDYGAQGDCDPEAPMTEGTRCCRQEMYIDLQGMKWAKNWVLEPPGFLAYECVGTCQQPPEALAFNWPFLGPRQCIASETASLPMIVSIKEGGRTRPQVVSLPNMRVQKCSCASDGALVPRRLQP

[14] = target: Calmodulin-1 (Homo sapiens) (UniProt P0DP23); experiment: small molecules binding calmodulin-1 with EGTA – biochemical, small-molecule microarray, Cy5-labelled CALM1, profiling panel (AID 1111); conditions: Cy5-CALM1 binding fluorescence, higher = more signal;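 also: labelled calmodulin applied in Tris saline Tween buffer holding calcium plus EGTA and DTT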
[15] = target: Calmodulin-1 (Homo sapiens) (UniProt P0DP23); experiment: small molecules binding Ca-loaded calmodulin-1 – biochemical, small-molecule microarray, Cy5-labelled CALM1, plus calcium, artefact control for SMM control-protein annotation, profiling panel (AID 1112); conditions: Cy5-CALM1 binding fluorescence, higher = more signal;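 also: score merges spot fluorescence with signal to noise from triplicate slides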
[16] = probe aWnt5a binding to arrayed compounds – biochemical, biotinylated probe, 635/667 nm fluorescence, primary screen (AID 1113); conditions: small-molecule microarray, higher = more signal;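 also: score merges 667 nm fluorescence intensity with signal-to-noise per printed feature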
[17] = probe aShh binding to arrayed compounds – biochemical, biotinylated probe, 635/667 nm fluorescence, primary screen (AID 1114); conditions: small-molecule microarray, higher = more signal;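 also: probe is biotin-labelled aShh protein from a stem cell growth factor screen; measures binding of labelled protein to compounds printed on the slide; score merges feature fluorescence at 667 nm with signal-to-noise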
[18] = probe aNog binding to arrayed compounds – biochemical, biotinylated probe, 635/667 nm fluorescence, primary screen (AID 1115); conditions: small-molecule microarray, higher = more signal;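 also: probe is biotinylated aNog protein used at 0.15 µg/mL for 1 h at 4 C; z-score combines 667 nm fluorescence of each spot with its signal to noise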
[19] = target: Torsin-1A-interacting protein 1 (Homo sapiens) (UniProt Q5JTV8); experiment: compound microarray binding of lysate hLAP1 – cell lysate, small-molecule microarray, COS7 lysate, 635/667 nm fluorescence, primary screen (AID 1116); conditions: 635 nm fluorescence, higher = more signal
Chain of Torsin-1A-interacting protein 1 (Homo sapiens) (Q5JTV8 whole entry, looked up): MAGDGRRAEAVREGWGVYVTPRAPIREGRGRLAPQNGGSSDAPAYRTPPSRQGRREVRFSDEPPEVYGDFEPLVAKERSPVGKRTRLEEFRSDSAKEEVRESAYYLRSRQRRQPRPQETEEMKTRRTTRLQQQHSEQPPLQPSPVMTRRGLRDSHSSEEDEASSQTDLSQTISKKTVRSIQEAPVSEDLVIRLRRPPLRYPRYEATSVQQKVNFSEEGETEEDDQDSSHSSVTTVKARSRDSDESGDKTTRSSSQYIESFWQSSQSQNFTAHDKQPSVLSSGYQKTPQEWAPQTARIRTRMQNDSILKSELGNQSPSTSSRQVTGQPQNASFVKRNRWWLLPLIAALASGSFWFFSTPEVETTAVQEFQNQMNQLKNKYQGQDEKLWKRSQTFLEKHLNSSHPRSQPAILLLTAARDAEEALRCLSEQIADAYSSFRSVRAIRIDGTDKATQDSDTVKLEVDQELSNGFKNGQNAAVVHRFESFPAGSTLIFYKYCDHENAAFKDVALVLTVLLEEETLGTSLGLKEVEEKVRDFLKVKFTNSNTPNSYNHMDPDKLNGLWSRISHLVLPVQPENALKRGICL

[20] = target: Alpha-bungarotoxin (Bungarus multicinctus) (UniProt P60615); experiment: compounds binding labelled alpha-BTX control protein – biochemical, small-molecule microarray, Alexa647 label, 635/667 nm fluorescence, artefact control for SMM control protein annotation, profiling panel (AID 1117); conditions: alpha-BTX-A647 binding fluorescence, higher = more signal
Chain of Alpha-bungarotoxin (Bungarus multicinctus) (P60615 whole entry, looked up): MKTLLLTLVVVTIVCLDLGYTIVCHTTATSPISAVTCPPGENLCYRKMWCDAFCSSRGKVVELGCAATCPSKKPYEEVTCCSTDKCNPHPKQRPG

Row | Structure (SMILES) | composite z-score [1] | composite z-score [2] | composite z-score [3] | z-score [4] | composite z-score [5] | composite z-score [6] | composite z-score [7] | composite z-score [8] | composite z-score [9] | composite z-score [10] | composite z-score [11] | z-score [12] | composite z-score [13] | composite z-score [14] | composite z-score [15] | composite z-score [16] | composite z-score [17] | composite z-score [18] | composite z-score [19] | composite z-score [20]
1 | CCN1C(=O)[C@H]2[C@H]3[C@H](O)[C@H](O)CC(=NOCc4ccccc4)[C@H]3CC[C@H]2C1=O | 0.18 | -0.237 | -0.278 | 0.462 (inactive) | 0.47 | 0.0166 | 0.0741 | -0.257 | 0.132 | -0.114 | -0.0677 | 0.396 | 0.387 | -0.253 | -0.787 | -0.139 | -0.214 | 0.128 | 0.151 | 0.437
2 | O=C1[C@H]2[C@H]3[C@H](O)[C@H](O)CC(=NOCc4ccccc4)[C@H]3CC[C@H]2C(=O)N1c1cccc(Oc2ccccc2)c1 | 0.669 | -0.421 | -0.469 | 0.639 (inactive) | 0.787 | 0.596 | 0.349 | 0.911 | 0.487 | -0.0134 | 0.934 | 0.162 | 0.389 | 0.364 | -0.177 | 0.0145 | -0.16 | -0.305 | 0.683 | 0.684
3 | CC(C)NC(=O)[C@@H]1c2ccccc2C(=O)N(CC23CC4CC(CC(C4)C2)C3)[C@H]1c1ccc(CO)cc1 | 1.45 | 0.171 | 0.46 | -1.21 (inactive) | 0.596 | 1.23 | 0.582 | 1.28 | 0.651 | 0.43 | 1.36 | -1.67 | 0.606 | 0.324 | -0.291 | -0.0835 | 0.439 | -0.338 | 0.774 | 0.812
4 | CCc1cc2c(nc1CC)CCN(CCC(C)=NOC(C)CN1CCCc3nc(C)c(C)cc31)C2 (stereo not given) | 1.05 | 0.612 | -0.242 | 0.211 (inactive) | 1.04 | 1.06 | 1.16 | 1.32 | 1.03 | 1.59 | 1.13 | -2.1 | 0.482 | 0.276 | -0.544 | 0.245 | 1.38 | 0.774 | 0.849 | 1.21
5 | COC(=O)[C@H](C)NC(=O)CCC1CC(OC(=O)NCc2cccc3ccccc23)CC2(CCCC(COC(=O)NCCc3ccc(Cl)cc3)O2)O1 (stereo not given in full) | -0.0744 | -0.299 | -0.444 | -0.875 (inactive) | 0.794 | 0.69 | 0.381 | 0.494 | 0.302 | -0.131 | 0.953 | -1.05 | 0.451 | 0.866 | -0.0789 | -0.0075 | -0.138 | -0.213 | 0.33 | 0.171
6 | O=C1[C@H]2[C@H]3[C@H](O)[C@H](O)CC(=NOC[C@@H](O)COCc4ccco4)[C@@H]3CC[C@H]2C(=O)N1c1ccc(F)cc1F | 0.365 | -0.399 | -0.712 | 0.237 (inactive) | 0.579 | 0.318 | 0.931 | 0.499 | 0.671 | 0.574 | 0.427 | 0.199 | 0.74 | -0.616 | -1.01 | -0.0792 | -0.13 | -0.236 | 0.515 | -0.255
7 | O=C1[C@H]2[C@H]3[C@H](O)[C@H](O)CC(=NOC[C@@H](O)COCc4ccco4)[C@H]3CC[C@H]2C(=O)N1c1cccc(Oc2ccccc2)c1 | 0.846 | -0.317 | 0.166 | -0.716 (inactive) | -0.86 | -0.686 | -0.249 | -0.65 | -0.547 | 0.624 | -0.496 | 0.126 | -1.1 | -0.876 | -0.344 | -0.0792 | -0.138 | -0.0671 | 0.103 | -0.572
8 | COCCOC(=O)N1C(=O)[C@@]2(c3ccccc31)[C@H](C(N)=O)[C@H]1C(=O)O[C@H](c3ccccc3)[C@H](c3ccccc3)N1[C@@H]2c1ccccc1OCCO | 1.31 | 0.756 | 0.799 | -0.0592 (inactive) | 1.23 | 0.98 | 0.483 | 0.584 | 0.516 | 0.617 | 1.32 | -2.2 | 0.565 | 2.3 | 0.668 | -0.0118 | -0.0035 | 0.162 | 4.3 | 2.62
9 | C=C(CCCC)C(=O)CC[C@@H](OC(C)=O)c1cccc(OCCO)c1 | 1.12 | -0.278 | -0.654 | 0.726 (inactive) | 0.195 | -0.249 | -0.161 | 0.158 | 0.329 | 0.474 | -0.701 | -4.56 | 0.333 | -0.602 | -1.28 | -0.12 | -0.0227 | -0.0381 | 2.13 | -0.0603
10 | CC(C)c1ccc(NN2C(C(O)c3ccc4c(c3)OCO4)C=CC3C(=O)N(c4ccccc4)C(=O)C32)cc1 (stereo not given) | 1.19 | 0.521 | 0.944 | 1.18 (inactive) | 0.584 | 1.18 | 0.407 | 0.886 | 0.263 | 0.581 | 0.688 | 1.11 | 0.168 | 2.56 | 1.28 | 0.0775 | 0.108 | 2.13 | 2.2 | 1.92
11 | CO[C@H]1O[C@H](CO)[C@@H](OC(=O)Nc2ccc3c(c2)OCO3)[C@H](OC(=O)Nc2ccccc2-c2ccccc2)[C@@H]1OC(=O)Nc1ccccc1-c1ccccc1 | 1.29 | 0.277 | 0.542 | 0.176 (inactive) | 1.38 | 1.15 | 0.23 | 0.936 | 0.271 | -0.548 | 1.36 | -2.26 | 0.232 | 1.6 | 0.116 | 0.0601 | 0.184 | 0.902 | 1.28 | 0.614
